Test results from the antibiotic and cytotoxicity screens of Wong et al. (2023).
Out of some 39,000 compounds screened, about 3,300 (8.5%) were called active. Shown is part of a subset that was picked to be rich in actives.

tested on: HepG2; assay: cytotoxicity call (relative viability < 0.9); details: 10 µM

Row | Compound | cytotoxicity call
1 | O=C(C[C@H]1CC[C@H]2[C@@H](COC[C@H](O)CN2C(=O)Nc2ccc(Cl)cc2)O1)NCCc1ccncc1 | inactive
2 | CC(C)NC(=O)N[C@H]1C=C[C@H](CC(=O)NCCCN(C)C)O[C@H]1CO | inactive
3 | C[C@H]1CCCCO[C@H](CN(C)S(=O)(=O)c2ccc(Cl)cc2)[C@@H](C)CN([C@@H](C)CO)C(=O)c2cc(NC(=O)Nc3ccc4c(c3)OCO4)ccc2O1 | active
4 | C[C@@H]1[C@@H]([Si](C)(C)F)[C@H](CCO)O[C@@]12C(=O)N(Cc1cccc(N3C(=O)c4cccc5cccc3c45)c1)c1ccccc12 | inactive
5 | COc1ccc(S(=O)(=O)N[C@@H]2C=C[C@H](CC(=O)N3CCN(c4ccccc4)CC3)O[C@H]2CO)cc1 | inactive
6 | CCCCCCCCCCCCCCCCOc1nc2ccc(C)cc2c(=O)o1 | inactive
7 | COc1ccc([Si](C)(C)[C@H]2[C@H](CC(=O)N(CCO)Cc3ccccc3)O[C@@]3(C(=O)N(Cc4ccc(N5CCOC5=O)cc4)c4ccccc43)[C@@H]2C)cc1 | inactive
8 | C[C@H](CO)N1C[C@H](C)[C@H](CN(C)S(=O)(=O)c2ccccc2F)Oc2ncc(C#Cc3ccncc3)cc2C1=O | active
9 | COc1ccc(S(=O)(=O)Nc2cccc3c2O[C@H](CN(C)Cc2ccc(-c4ccccc4)cc2)[C@H](C)CN([C@@H](C)CO)C3=O)cc1 | inactive
10 | C[C@@H]1CCCCO[C@H](CN(C)CC2CCCCC2)[C@H](C)CN([C@@H](C)CO)C(=O)c2cc(NC(=O)C3CCCCC3)ccc2O1 | inactive
11 | O=c1nc[nH]c2ccccc12 | inactive
12 | C[C@H]1CN([C@@H](C)CO)C(=O)c2cc(NC(=O)Cc3ccccc3)ccc2O[C@@H]1CN(C)Cc1ccc(Cl)c(Cl)c1 | inactive
13 | Nc1ncnc2c1ncn2CCN1CCCCC1 | inactive
14 | Cc1sc(N)nc1-c1ccccc1 | inactive
15 | C[C@H](CO)N1C[C@H](C)[C@@H](CN(C)Cc2ccc(Cl)c(Cl)c2)OCCCC[C@H](C)Oc2ccc(NC(=O)c3ccccc3)cc2C1=O | inactive
16 | Cc1ccc(S(=O)(=O)N[C@@H](Cc2ccccc2)C(=O)NCCn2cc(-c3cccc(/C=C/C(=O)NO)c3)nn2)cc1 | inactive
17 | CC1(C)SC2C(NC(=O)Cc3ccccc3)C(=O)N2C1C(=O)[O-].[K+] (stereo unspecified) | inactive
18 | C[C@@H]1CN([C@H](C)CO)C(=O)Cc2cc(NS(=O)(=O)c3ccc(Cl)cc3)ccc2O[C@@H]1CN(C)Cc1ccc(Cl)c(Cl)c1 | active
19 | Cc1noc(C)c1S(=O)(=O)Nc1ccc2c(c1)C(=O)N([C@H](C)CO)C[C@H](C)[C@H](CN(C)Cc1ccc(C(F)(F)F)cc1)OCCCC[C@H](C)O2 | inactive
20 | C=CC[C@@H](CC(=O)N[C@@H](CO)Cc1ccccc1)C(=O)N1CCC[C@@H]1COC(=O)[C@@H](CC=C)NC(=O)OCC1c2ccccc2-c2ccccc21 | inactive
21 | Cl.NCCCCC(N)C(=O)O (stereo unspecified) | inactive

Row | Compound | cytotoxicity call
22 | C[C@@H]1CN([C@H](C)CO)C(=O)CCCn2nncc2CO[C@H]1CN(C)S(=O)(=O)c1cccc(C#N)c1 | inactive
23 | CCCCC1C(=O)N(c2ccccc2)N(c2ccccc2)C1=O | inactive
24 | CO[C@H]1CN(C)C(=O)c2cc(NC(=O)Nc3ccc(Cl)cc3)ccc2OC[C@@H](C)N(C(=O)Nc2c(C)noc2C)C[C@@H]1C | inactive
25 | C[C@H]1CN([C@@H](C)CO)C(=O)c2cccc(NS(=O)(=O)c3cn(C)cn3)c2O[C@H]1CN(C)Cc1ccc2c(c1)OCO2 | inactive
26 | C[C@@H]1CCCCO[C@H](CN(C)C(=O)NC2CCCCC2)[C@H](C)CN([C@H](C)CO)C(=O)c2cc(NC(=O)Nc3ccc(F)cc3)ccc2O1 | active
27 | O=C(C[C@H]1CC[C@H]2[C@@H](COC[C@@H](O)CN2C(=O)Nc2ccc(Cl)c(Cl)c2)O1)NCc1ccc(Cl)c(Cl)c1 | active
28 | Cl.O=C1CC2(CCCC2)CC(=O)N1CCCCN1CCN(c2ncccn2)CC1 | active
29 | COc1ccccc1C#Cc1cnc2c(c1)C(=O)N([C@H](C)CO)C[C@@H](C)[C@@H](CN(C)S(=O)(=O)c1cn(C)cn1)O2 | inactive
30 | C[C@H](CO)N1C[C@H](C)[C@H](CN(C)Cc2ccc(Cl)c(Cl)c2)Oc2ccc(NC(=O)Nc3ccc4c(c3)OCO4)cc2C1=O | inactive
31 | O=C(NCCCN1CCOCC1)c1cccnc1 | inactive
32 | COc1ccc(-c2cc(=O)c3c(OC)c(OC)c(OC)c(OC)c3o2)cc1OC | inactive
33 | O=C(C[C@@H]1CC[C@H]2[C@@H](COC[C@H](O)CN2S(=O)(=O)c2ccccc2)O1)NCc1ccc(-c2ccccc2)cc1 | inactive
34 | C[C@H](CO)N1C[C@H](C)[C@H](CN(C)Cc2ccc(Cl)c(Cl)c2)Oc2ccc(NC(=O)NC3CCCCC3)cc2CC1=O | inactive
35 | C[C@@H]1CCCCO[C@@H](CN(C)C(=O)Nc2ccc3c(c2)OCO3)[C@H](C)CN([C@H](C)CO)C(=O)c2cc(NS(=O)(=O)c3ccc(Cl)cc3)ccc2O1 | inactive
36 | Nc1nnc(N[C@H]2CCCCNC2=O)[nH]1 | inactive
37 | C[C@H](CO)N1C[C@H](C)[C@@H](CN(C)Cc2ccc(Oc3ccccc3)cc2)Oc2ccc(NC(=O)Nc3ccc(F)cc3)cc2C1=O | inactive
38 | C[C@H](CO)N1C[C@H](C)[C@@H](CN(C)Cc2ccc(C(=O)O)cc2)OCCCC[C@H](C)Oc2ccc(NC(=O)Nc3cccc4ccccc34)cc2C1=O | inactive
39 | C[C@@H]1CN([C@H](C)CO)C(=O)c2cccc(NC(=O)Nc3ccc(C(F)(F)F)cc3)c2O[C@H]1CN(C)CC1CCCCC1 | active
40 | C[C@@H]1CN([C@@H](C)CO)C(=O)c2cccc(NS(=O)(=O)c3ccc(F)cc3)c2O[C@@H]1CN(C)Cc1ccc(Oc2ccccc2)cc1 | active
41 | C[C@@H]1CN([C@@H](C)CO)C(=O)c2cccc(NC(=O)Nc3ccc(C(F)(F)F)cc3)c2O[C@H]1CN(C)C(=O)Nc1ccc2c(c1)OCO2 | inactive
42 | COc1ccc(S(=O)(=O)Nc2ccc3c(c2)C(=O)N([C@@H](C)CO)C[C@@H](C)[C@@H](CN(C)C(=O)Nc2ccc4c(c2)OCO4)OCCCC[C@H](C)O3)cc1 | inactive

Row | Compound | cytotoxicity call
43 | COc1ccc(S(=O)(=O)Nc2ccc3c(c2)C(=O)N([C@@H](C)CO)C[C@H](C)[C@H](CN(C)C(=O)Nc2ccc(C(F)(F)F)cc2)OCCCC[C@H](C)O3)cc1 | inactive
44 | Cn1cnc(S(=O)(=O)N2C[C@@H](O)COC[C@H]3O[C@H](CC(=O)NCc4cc(F)cc(F)c4)CC[C@@H]32)c1 | inactive
45 | C[C@H]1CCCCO[C@H](CN(C)C(=O)CCC(F)(F)F)[C@@H](C)CN([C@@H](C)CO)C(=O)c2cc(NS(=O)(=O)c3cccs3)ccc2O1 | inactive
46 | O=C(OC1Cc2c(O)cc(O)cc2OC1c1cc(O)c(O)c(O)c1-c1c(C2Oc3cc(O)cc(O)c3CC2OC(=O)c2cc(O)c(O)c(O)c2)cc(O)c(O)c1O)c1cc(O)c(O)c(O)c1 (stereo unspecified) | inactive
47 | C[C@@H]1CN([C@@H](C)CO)C(=O)c2cc(NC(=O)CCCN(C)C)ccc2O[C@H]1CN(C)C(=O)Nc1ccc(F)cc1 | inactive
48 | CC(C)CC#Cc1ccc2c(c1)O[C@@H](CN(C)C(=O)C1CCOCC1)[C@@H](C)CN([C@H](C)CO)S2(=O)=O | inactive
49 | CN1C(=O)c2cc(NC(=O)Cc3cccs3)ccc2OC[C@H]2O[C@H](CC(=O)NCCCN3CCOCC3)CC[C@H]21 | inactive
50 | C[C@@H]1CN([C@@H](C)CO)C(=O)c2cc(NS(=O)(=O)c3ccc(Cl)cc3)ccc2O[C@@H](C)CCCCO[C@H]1CN(C)S(=O)(=O)c1ccc(Cl)cc1 | inactive
51 | C[C@@H]1CCCCO[C@@H](CN(C)S(=O)(=O)c2cn(C)cn2)[C@@H](C)CN([C@H](C)CO)C(=O)c2cc(NS(C)(=O)=O)ccc2O1 | inactive
52 | C[C@H]1CCCCO[C@@H](CN(C)Cc2ccc(C(=O)O)cc2)[C@@H](C)CN([C@@H](C)CO)C(=O)c2cc(NC(=O)C3CCCCC3)ccc2O1 | inactive
53 | COc1ccc(CN(C)C[C@H]2OCCCC[C@H](C)Oc3ccc(NS(=O)(=O)c4ccc(F)cc4)cc3C(=O)N([C@@H](C)CO)C[C@H]2C)cc1 | active
54 | COc1ccc(NC(=O)N(C)C[C@H]2Oc3c(NS(C)(=O)=O)cccc3C(=O)N([C@@H](C)CO)C[C@H]2C)cc1 | inactive
55 | O=C(NC1(C(F)(F)F)Oc2cc(Cl)c(Cl)cc2O1)C1=C(N2CCOCC2)/C(=C/c2ccccc2)CC1 | active
56 | C[C@H]1CN([C@@H](C)CO)C(=O)Cc2cc(NC(=O)Nc3ccc4c(c3)OCO4)ccc2O[C@H]1CN(C)Cc1ccc(C(F)(F)F)cc1 | active
57 | CN(C)CCCNC(=O)C[C@@H]1C=C[C@H](NS(=O)(=O)c2ccccc2)[C@@H](CO)O1 | inactive
58 | COc1ccc(NC(=O)N(C)C[C@@H]2Oc3ccc(NC(=O)Cn4cnnn4)cc3C(=O)N([C@@H](C)CO)C[C@@H]2C)cc1 | inactive
59 | CCOC(=O)[C@H]1CC(C)=NNC1=O | inactive
60 | CCO[C@@H]1OC(C(=O)N2CCN(Cc3ccccc3)CC2)=C[C@H](c2ccc(C(F)(F)F)cc2)[C@H]1CCCOC(=O)NCCCCCC(=O)NO | inactive
61 | C[C@H]1CN([C@@H](C)CO)C(=O)c2cc(NC(=O)CCCN(C)C)ccc2O[C@@H]1CN(C)C(=O)Nc1ccccc1 | inactive
